In all, about 400,000 compounds went through this assay and about 2,100 (0.53%) were called active. Inconclusive results (about 14%) are left out. The rule behind the calls is not given here. The list comes from a sample in which actives are over-represented; it also holds similar structures and randomly drawn compounds.
Molecular target: Ataxin-2 (Homo sapiens) (UniProt Q99700)
Assay: qHTS for Inhibitors of ATXN expression.
Format: functional

Ataxin-2 (Homo sapiens), sequence (Q99700 whole entry): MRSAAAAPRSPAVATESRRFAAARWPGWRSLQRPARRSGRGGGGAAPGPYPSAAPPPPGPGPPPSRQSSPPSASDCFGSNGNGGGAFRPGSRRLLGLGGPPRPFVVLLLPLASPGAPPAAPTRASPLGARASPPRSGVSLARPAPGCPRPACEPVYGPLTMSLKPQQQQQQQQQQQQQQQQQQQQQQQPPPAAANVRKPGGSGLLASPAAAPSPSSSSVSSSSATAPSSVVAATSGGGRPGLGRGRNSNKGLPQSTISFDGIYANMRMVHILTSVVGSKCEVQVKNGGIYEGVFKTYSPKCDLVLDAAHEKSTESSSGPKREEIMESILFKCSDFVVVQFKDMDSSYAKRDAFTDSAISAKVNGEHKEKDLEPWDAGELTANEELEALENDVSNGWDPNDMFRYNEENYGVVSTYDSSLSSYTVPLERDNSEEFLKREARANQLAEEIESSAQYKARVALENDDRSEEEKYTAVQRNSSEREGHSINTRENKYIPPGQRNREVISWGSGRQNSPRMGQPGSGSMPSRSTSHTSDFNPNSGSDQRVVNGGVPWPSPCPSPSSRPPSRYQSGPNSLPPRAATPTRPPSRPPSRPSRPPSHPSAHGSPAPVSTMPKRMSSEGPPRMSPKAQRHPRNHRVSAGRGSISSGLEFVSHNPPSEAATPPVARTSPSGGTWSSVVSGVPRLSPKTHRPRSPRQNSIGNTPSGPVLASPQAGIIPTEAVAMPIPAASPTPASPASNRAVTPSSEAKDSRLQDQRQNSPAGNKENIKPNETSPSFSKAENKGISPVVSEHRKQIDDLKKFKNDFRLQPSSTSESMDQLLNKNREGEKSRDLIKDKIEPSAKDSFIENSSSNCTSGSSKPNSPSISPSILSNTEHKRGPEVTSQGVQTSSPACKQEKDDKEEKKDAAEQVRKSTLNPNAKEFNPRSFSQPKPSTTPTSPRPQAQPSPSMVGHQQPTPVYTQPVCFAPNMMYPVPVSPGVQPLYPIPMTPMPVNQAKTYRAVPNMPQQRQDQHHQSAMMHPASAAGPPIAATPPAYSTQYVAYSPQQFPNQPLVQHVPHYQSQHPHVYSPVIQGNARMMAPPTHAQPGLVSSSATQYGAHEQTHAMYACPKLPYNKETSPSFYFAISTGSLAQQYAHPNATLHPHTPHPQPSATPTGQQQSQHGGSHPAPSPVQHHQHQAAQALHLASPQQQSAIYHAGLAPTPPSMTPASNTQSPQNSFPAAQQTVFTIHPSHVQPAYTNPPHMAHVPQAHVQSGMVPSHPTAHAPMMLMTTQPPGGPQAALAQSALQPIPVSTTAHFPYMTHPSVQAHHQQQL

Structure (SMILES)	Potency
CN(C)CCNC(=O)c1cccc(-c2cnc3c(NC=O)cc(-c4cc(F)c(F)c(F)c4)cn23)c1	25.1 µM (active)
CC1C/C(=C/c2ccccn2)C(=O)/C(=C/c2ccccn2)C1 (stereo not given)	11.9 µM (active)
COC(=O)[C@@]1(Cc2ccc(F)cc2)[C@H]2c3cc(C(=O)N4CCCC4)n(CC4CC4)c3C[C@H]2CN1C(=O)c1ccccc1	39.8 µM (active)
CSc1c(C#N)c(O)nc2c1CCc1ccccc1-2	inactive
O=C(Nc1cccc(OC(F)(F)F)c1)C1Cc2c(-c3ccc4c(c3)OCO4)ccnc2O1 (stereo not given)	39.8 µM (active)
O=S(=O)(c1ccc(SCCOc2ccccc2)nc1)N1CCCC1	inactive
O=C(CN(Cc1ccc(F)cc1)C(=O)CCC(=O)Nc1nccs1)NCc1ccccc1	inactive
CCOC(=O)c1c(CC(C)C)csc1N	inactive
Cc1ccc(-c2cc(C(=O)OCC(=O)N(C)C3CCS(=O)(=O)C3)c3ccccc3n2)o1 (stereo not given)	inactive
CC1CCCCC1NC(=O)COC(=O)c1c2c(nc3ccccc13)/C(=C\c1ccco1)CC2 (stereo not given)	inactive
COCCCn1c(=N)c(C(=O)NCc2ccco2)cc2c(=O)n3cccc(C)c3nc21	inactive
COc1ccccc1CNCC(O)Cn1c2ccccc2c2ccccc21 (stereo not given)	22.4 µM (active)
CN(C)c1ccc(/C=N/N=C2/SC(CC(=O)O)C(=O)N2c2ccc(O)cc2)cc1 (stereo not given)	inactive
O=C(Oc1cc2oc(=O)c3c(c2cc1Cl)CCCC3)c1cccs1	inactive
COc1ccccc1-c1cc(C(F)(F)F)nc(S(=O)(=O)CCCC(=O)Nc2cc(C)on2)n1	14.1 µM (active)
Nc1[nH]c(C(=O)c2ccccc2)c(-c2ccccc2C(F)(F)F)c1C(=O)NCCc1c[nH]c2ccccc12	25.1 µM (active)
O=C(OCC(=O)N1CCC(Cc2ccccc2)CC1)c1ccccc1F	inactive
O=c1c(Br)c(Br)cnn1-c1ccccc1	4.23 µM (active)
COCCNC(=O)Nc1ccc2nc(-c3ccco3)c(-c3ccco3)nc2c1	inactive
Cc1cc(/C=C2\C(=N)N3N=C(S(C)(=O)=O)SC3=NC2=O)c(C)n1Cc1ccccc1	inactive
O=C(c1ccccc1NS(=O)(=O)c1ccc([N+](=O)[O-])cc1[N+](=O)[O-])N1O[C@@H]2C=C[C@H]1C2	22.4 µM (active)
CN(C)c1nc(NC(C)(C)C)nc(SCC(=O)Nc2ccccc2)n1	inactive
COc1cccc(-c2cc(C(F)(F)F)c(C#N)c(O)n2)c1	inactive
C[C@H](CO)N1C[C@H](C)[C@@H](CN(C)S(=O)(=O)c2ccc(-c3ccccc3)cc2)OCc2cn(nn2)CCCC1=O	inactive

Structure (SMILES)	Potency
O=C(C1=C[C@@H](C2CCCCC2)C[C@@H](OCc2ccc(CO)cc2)O1)N1CCN(Cc2ccccc2)CC1	39.8 µM (active)
CCCc1nc2c(=O)n(C)c(=O)nc-2n(C)n1	8.44 µM (active)
Nc1c(C(=O)Nc2ccc(F)cc2)sc2nc(-c3ccco3)ccc12	inactive
C=CCSc1nc2ccccc2n2cnnc12	39.8 µM (active)
CCOC(=O)N1CCN(CC(O)COc2cc(C)cc(C)c2)CC1 (stereo not given)	inactive
COc1cccc2c1C(=O)c1c(O)c3c(c(O)c1C2=O)CC(O)(C(=O)CO)CC3OC1CC(N(C)C)C(O)C(C)O1 (stereo not given)	1.19 µM (active)
COc1ccc(-c2cc(C(=O)NC3=NCCS3)c3ccccc3n2)cc1OC	inactive
Oc1c(C(c2ccccn2)N2CCC(Cc3ccccc3)CC2)cc(Cl)c2cccnc12 (stereo not given)	inactive
N#Cc1c(N)n(CCNC(=O)c2ccccc2)c2nc3ccccc3nc12	inactive
Cc1cc(C(=O)COC(=O)[C@H](C)NC(=O)c2ccco2)c(C)n1Cc1ccco1	inactive
Cc1ccc(C(=O)COC(=O)c2cccc(NC(=O)c3ccc(Cl)cc3Cl)c2)cc1	35.5 µM (active)
CCCc1c(-c2ccccc2Br)ncn1Cc1ccccc1OC	31.6 µM (active)
Cc1csc(SCC(=O)NC(=O)NC(C)(C)C)n1	inactive
CC(=O)/N=c1\c(C#N)cc2c(=O)n3ccccc3nc2n1CCCOC(C)C	inactive
O=C(Nc1cccc(-c2cn3ccccc3n2)c1)c1cc2ccccc2oc1=O	22.4 µM (active)
O=C(O)c1cc(N/N=C/c2cccc3ccccc23)ccc1Cl	inactive
CCN(C(=O)c1cc2c(=O)n3ccccc3nc2s1)C1CCCCC1	inactive
CC(=NNc1nc2ccccc2s1)c1ccncn1	10 µM (active)
CCCCCCn1c(SCCOC)nc2c1c(=O)[nH]c(=O)n2C	inactive
O[C@H]1C[C@H](c2ccc(Cl)cc2)N(Cc2cccs2)C[C@@H]1n1cc(-c2ccc(F)cc2)nn1	25.1 µM (active)
Nc1cc(O)nc(SCC(=O)N2CCN(S(=O)(=O)c3ccc4ccccc4c3)CC2)n1	inactive
CCOC(=O)c1c(NC(=O)COc2ccccc2OCC)sc2c1CC(C)(C)NC2(C)C	39.8 µM (active)
COc1cc(NC(=O)c2oc3ccccc3c2C)ccc1NC(=O)c1ccco1	inactive
O=c1cc(C(Cl)(Cl)Cl)oc2c1ccc1ccccc12	35.5 µM (active)

Structure (SMILES)	Potency
C/C(=N\NC(=O)c1cc2ccccc2cc1O)c1cccs1	inactive
Cc1cc2nc3c(=O)n(Cc4ccccc4)c(=O)[nH]c3nc2cc1N	inactive
Cc1cc(OCC(=O)N2CCC(O)(c3ccc(Cl)cc3)CC2)c2c(C)cc(=O)oc2c1	inactive
CC(NCc1cccc(OCc2ccccc2)c1)C(O)c1ccccc1 (stereo not given)	25.1 µM (active)
CCOc1ccc(/C=C/C2=Cc3c(sc(NC(=O)CSc4n[nH]c(N)n4)c3C#N)C(C)(C)C2)cc1	39.8 µM (active)
O=S(=O)(c1ccc(F)cc1)N(CC(O)Cn1c2ccccc2c2ccccc21)c1ccccc1 (stereo not given)	22.4 µM (active)
Cc1ccc(-n2nc(C)c(NC(=O)CCl)c2C)cc1	39.8 µM (active)
COc1ccc(-c2nc3cnccn3c2NCc2ccccc2)cc1SC1CCCCC1	inactive
CCc1ccc2c(CN3CCc4cc(OC)c(OC)cc4C3)cc(=O)oc2c1	inactive
O=C(Nc1cc(S(=O)(=O)N2CCCC2)ccc1Cl)c1ccncc1	inactive
O=C(Cn1nnc(-c2ccccc2)n1)NCC(=O)Nc1ccc(F)c(F)c1F	inactive
Cc1cccc(N2C(=O)c3cccc4c(N)ccc(c34)C2=O)c1	inactive
COc1ccc(-c2nc3ccc(Cl)cn3c2Cc2cccc(F)c2)cc1OC	39.8 µM (active)
Cc1ccc(C(=O)C2=C(O)C(=O)N(Cc3cccnc3)C2c2ccc(Cl)cc2)o1 (stereo not given)	inactive
CCOC(=O)CC(NC(=O)CCc1c(C)nc2c(-c3ccccc3)c(C)nn2c1C)c1ccc(OC(C)C)cc1 (stereo not given)	39.8 µM (active)
COc1cc2ccc(=O)oc2cc1O	inactive
NNC(=O)c1oc2ccccc2c1-n1cccc1	inactive
O=C(O)c1ccc(-n2cc(-c3cc4ccccc4oc3=O)nc2S)cc1	inactive
Cc1ccc(S(=O)(=O)N2CCN(C(=O)CCn3cncn3)CC2)cc1C	inactive
CCC(C)Sc1nc(O)c2cnn(-c3ccc(F)cc3)c2n1 (stereo not given)	inactive
CSc1nc(O)c(C(c2ccc(C)cc2)c2c(O)nc(SC)nc2O)c(O)n1	inactive
CCN(CC)CCNC(=O)c1ccc(NC(=O)c2cn(-c3ccccc3)nc2-c2cccs2)cc1	39.8 µM (active)
CN1C(=O)c2cccc3c(N(C)C)ccc(c23)C1=O	inactive
COC(=O)c1cccc(OCCCN2CCC(C(O)(c3ccccc3)c3ccccc3)CC2)c1	35.5 µM (active)

Structure (SMILES)	Potency
CCOc1ccc(C(=O)Oc2cc(C)nc(O)c2[N+](=O)[O-])cc1OCC	inactive
NC1=NC(=O)C(Cc2ccc(Br)cc2)S1 (stereo not given)	inactive
CC(=O)c1cn(-c2ccc(Cl)cc2)c(=O)n(Cc2ccc(F)cc2)c1=O	inactive
CC(C)(C)SCCNS(=O)(=O)c1ccc(C#N)cc1	inactive
CN1c2ccccc2C(C)(C)C12C=Nc1c(cc(N3CCOCC3)c3ccccc13)O2 (stereo not given)	inactive
COc1cccc(NC(=O)CSc2c3c(nc4ccccc24)CCCC3)c1	35.5 µM (active)
CCOC(=O)c1sc2ncnc(N3CCN(C)CC3)c2c1C	inactive
COc1ccc(/C=C/CN2CCN(CC(C)C)C(CCO)C2)cc1 (stereo not given)	inactive
COc1cc(NC(=O)C2CC(c3cccc(Br)c3)=NO2)cc(OC)c1OC (stereo not given)	inactive
C[C@H](NC(=O)c1ccc(Cl)cc1)C(=O)OCn1nnc2ccccc2c1=O	8.91 µM (active)
COc1ccc(Cc2c(-c3ccco3)nc3ccc(Br)cn23)c(C)c1	20 µM (active)
CC(=O)Nc1ccc(NC(=O)c2cc(=O)c3ccc(C)cc3o2)cc1	inactive
CCC(=O)Nc1c(C#N)c2nc3ccccc3nc2n1-c1ccc(C)cc1	inactive
COc1cc(OC)c(OC)cc1/C=C1\Oc2cc(OCC(=O)N3Cc4ccccc4C[C@H]3C(=O)O)ccc2C1=O	inactive
CC(C)(C)c1ccc(/N=C2\SCC(=O)N2Cc2cccs2)cc1	inactive
CCO/C(O)=C(/Sc1nc(-c2ccccc2)cc(-c2ccccc2)c1C#N)C(C)=O	inactive
COc1cccc2c1cc1c(=O)n(CC(=O)NCCCN3CCN(C)CC3)nc(C)n12	inactive
COc1ccccc1CCn1cnc(-c2ccc(Br)cc2)c1C(C)C	25.1 µM (active)
CCN(CC)c1ccc(S(=O)(=O)N(CC)CC)cc1NC(=O)c1cccnc1	inactive
COc1cccc(N2[C@@H](CC(C)=O)c3ccc(/C=C/C(C)=O)cc3S2(=O)=O)c1	35.5 µM (active)
FC(F)(F)c1cnc(C(c2ccccn2)c2nc[nH]n2)c(Cl)c1 (stereo not given)	inactive
CN(CCC#N)C(=O)COC(=O)c1c2c(nc3ccccc13)/C(=C\c1ccco1)CC2	inactive
NNC(=O)c1oc2nc(-c3ccc(Cl)cc3)cc(-c3ccccc3)c2c1N	inactive

Reference: ChEMBL document CHEMBL1201862, “PubChem BioAssay data set” (2004)
